This is a sample that favours compounds with a hit; in the whole collection about 6.6% have one here.
KB-V1 cytotox: kills drug-selected multidrug resistant KB-V1 cells | KB-V1 MDR cells viability, CellTiter-Glo, 72 h | Potency, µM (titrated, usually from 46.1 µM), hits mostly cytotoxic | 400,000 compounds, 3.4% hits | AID 1347076; also: nearly all actives have a fitted effect of over 60% in size
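In this primary screen, KB-V1 cells overexpressing P-gp are incubated with library compounds (lowest to highest concentration) for 72 h at 37 degrees C before a luminescent ATP viability read.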
TSG101-PTAP inh: blocks PTAP/TSG101 interaction to inhibit HIV-1 budding | 340,000 tested, under 10 active | Q99816 | Potency, µM (highest dose often 115 µM), hits mostly inhibitors | AID 493005 | Fluorescence polarization, FITC-PTAP peptide / Tsg101 binding; active = well fitted inhibition curve with a large enough effect in the main read-out, with a control signal flat, not every such curve was filed as active; inconclusive = small, poorly fitted or top-dose-only effect, or effect the other way, or a change in a side signal; inactive = no such curve, though single readings can be large or run the other way
Target sequence (Q99816 whole entry, looked up): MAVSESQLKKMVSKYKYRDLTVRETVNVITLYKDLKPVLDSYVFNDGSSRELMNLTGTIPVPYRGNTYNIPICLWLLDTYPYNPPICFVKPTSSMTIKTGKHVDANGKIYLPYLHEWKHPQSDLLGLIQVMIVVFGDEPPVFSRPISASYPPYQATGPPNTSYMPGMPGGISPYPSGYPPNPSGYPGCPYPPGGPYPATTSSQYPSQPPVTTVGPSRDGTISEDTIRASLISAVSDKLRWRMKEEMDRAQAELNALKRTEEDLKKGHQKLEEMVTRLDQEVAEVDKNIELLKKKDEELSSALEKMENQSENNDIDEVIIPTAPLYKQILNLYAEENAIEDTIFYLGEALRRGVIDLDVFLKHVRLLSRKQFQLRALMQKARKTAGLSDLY
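Fluorescence anisotropy tracks displacement of a FITC-tagged PTAP peptide (50 nM) from the Tsg101 binding domain (10 uM), following a 20 min room-temperature incubation at pH 7.5.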
KB-3-1 tox: kills parental KB-3-1 adenocarcinoma cells; 400,000 compounds, 1.4% hits; Potency, µM (doses to about 46.1 µM), most hits filed as cytotoxic; AID 1347075; KB-3-1 viability, CellTiter-Glo ATP luminescence, 72 h; also: nearly all actives have a fitted effect of over 60% in size
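Here the drug-naive KB-3-1 line serves as comparator for MDR sub-line selectivity; cells received compound titrations, 72 h at 37 °C, then CellTiter-Glo readout.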
SW480 rereplic: inducers of DNA re-replication in SW480 colon cancer cells; 340,000 compounds, 1.8% hits; Potency, µM (series often up to 46.1 µM), hits mostly activators; SW480 DNA re-replication, Hoechst DNA content imaging, 48 h; also: nearly all actives have a fitted effect of over 55% in size
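Image-based read-out: total Hoechst fluorescence of nuclei (405 nm excitation, 500-530 nm emission), with hits raising the fraction of high-intensity nuclei. SW480 colon cells incubated 48 hr with compounds at 37 C.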
MCF10A rereplic: induces DNA re-replication in MCF 10a normal breast cells. MCF 10A DNA re-replication, Hoechst nuclear intensity, 48 h. 350,000 compounds, 2.9% hits. Potency, µM (series often up to 46.1 µM), hits mostly activators; also: nearly all actives have a fitted effect of over 50% in size
RGS4 inh: blocks human RGS4-accelerated GTP hydrolysis | AID 504845 | Transcreener GDP fluorescence polarization, RGS4-accelerated GTP hydrolysis | 390,000 compounds, 0.039% hits | Potency, µM (top dose mostly 114 µM), actives largely listed as inhibitors | P49798; also: nearly all actives have a fitted effect of over 75% in size
Target sequence (P49798 whole entry, looked up): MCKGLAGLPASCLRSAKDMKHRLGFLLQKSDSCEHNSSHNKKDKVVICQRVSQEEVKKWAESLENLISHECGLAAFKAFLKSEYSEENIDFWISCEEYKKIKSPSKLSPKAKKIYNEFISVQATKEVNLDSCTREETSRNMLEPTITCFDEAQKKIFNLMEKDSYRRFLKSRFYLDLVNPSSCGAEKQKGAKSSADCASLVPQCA
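MLSMR compounds (23 nl, pin-transferred) preincubated 10 min at room temperature with a 500nM (2x) first reagent, then RGS4 at 900nM (2x) plus Transcreener GDP mix added; fluorescence polarization (620/688 nm) read before and after 90 min at 30 °C.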
A number is an active result; n = inactive; u = inconclusive; x = no result shown; [ ] = another dose, or the depositor's remark. Unless noted, calls follow the shape of the dose curve; as a rule, active = well fitted curve in the direction sought with a large enough effect; inconclusive = small, poorly fitted or top-dose-only effect, or another doubt; inactive = no such curve, though single readings can be large; an effect the other way counts as inactive or inconclusive.

SMILES	KB-V1 cytotox	TSG101-PTAP inh	KB-3-1 tox	SW480 rereplic	MCF10A rereplic	RGS4 inh
Cc1ccccc1NC(=O)CSc1nc2c(oc3ccccc32)c(=O)n1Cc1ccco1	n	x	n	x	x	n
O=C(NCC(=O)N(CC1CCCO1)C1(C(=O)NC2CCCC2)CCCCC1)c1ccccc1 (configuration not stated)	15µM	n	n	n	n	n
COC(=O)/C=C/c1ccccc1S(=O)(=O)N(Cc1ccccc1)Cc1ccco1	7.3µM	n	3.3µM	4.1µM	2.1µM	n
Cc1sc2ncn(CC(=O)N3CCN(c4ccccc4F)CC3)c(=O)c2c1S(=O)(=O)N1CCC(C)CC1	n	x	n	x	x	n
COc1cc(C2C3=C(Nc4ncnn42)c2ccccc2CC3)cc(OC)c1OC (configuration not stated)	0.65µM	n	0.29µM	0.82µM	u	n
CCOC(=O)COc1ccc([N+](=O)[O-])cc1-c1ccnc2cc(-c3ccc(C)cc3)nn12	n	x	n	x	x	n
Cc1cc(Cl)ccc1Oc1ncc(-c2ccc(Cl)cc2)cn1	18.4µM	n	n	n	n	n
COC(=O)C1=C[C@@H](C(=O)OC)C2C3=C(C(=O)[C@@]2(C)NC(=O)c2ccccc2)[C@H](C)[C@@H]2C(=O)N(C)C(=O)[C@@H]2[C@@H]3C1 (some centres not stated)	x	x	x	x	x	n
CC1(C)CC(=O)C2=C(C1)OC(N)=C(C#N)C2C#Cc1ccccc1 (configuration not stated)	n	n	n	u	8.9µM	n
O=C(CSc1n[nH]c(-c2ccc(Cl)cc2Cl)n1)Nc1ccccn1	16µM	n	n	n	n	n
CC1=Nc2ccccc2/C1=C/c1ccc(N(C)C)cc1	n	x	n	x	x	x
COc1ccc(C(=O)C2CCN(C(=O)c3ccco3)CC2)cc1	23µM	x	n	n	n	n
CCc1nn(-c2ccccc2)c2c1-c1cc(OC)c(OC)cc1C1(N2)C(=O)Nc2ccccc21 (configuration not stated)	u	n	n	u	21µM	n
O=S(=O)(O)CCCS(=O)(=O)O	x	x	x	n	n	x
Cc1cc(C)n(-c2nc3c(c(=O)[nH]c(=O)n3C)n2CC(O)COc2ccc(Cl)cc2Cl)n1 (configuration not stated)	u	n	2.06µM	u	u	n
O=c1c(N2CCN(c3cccc(Cl)c3)CC2)csc2ccc(Cl)cc12	x	x	x	x	x	n
Cn1nnnc1SCCCNCc1cc(Br)ccc1OCc1ccccc1	n	x	n	x	x	n
CC(C)c1ccc(N2C(=O)CSC23C(=O)N(Cc2ccccc2F)c2ccccc23)cc1 (configuration not stated)	u	x	u	x	x	n
NNc1ncnc2scc(-c3ccc(Cl)cc3)c12	u	n	16µM	n	u	n
Cc1ccc(-c2cc(C(F)F)nc(S(C)(=O)=O)n2)cc1	u	n	u	u	4.1µM	n
Cn1c(Cl)cnc1C1CC(=O)c2cc(Cl)ccc2O1 (configuration not stated)	u	n	u	10µM	u	u
COCCNC(=O)NC1(C(F)(F)F)Oc2ccc(Cl)cc2O1 (configuration not stated)	u	n	23µM	n	n	n
Cc1cc(O)c(C(=O)/C=C/c2ccc(Cl)cc2)c(=O)o1	u	n	16.4µM	n	u	n
Cc1ccc(NC(=O)c2cc3c([nH]c2=O)CC(c2ccccc2)CC3=O)cc1 (configuration not stated)	n	x	u	x	x	x
CCc1ccc(Nc2nnc(SCC(=O)Nc3ccc(C(=O)O)cc3)s2)cc1	n	n	n	n	n	n
SMILES	KB-V1 cytotox	TSG101-PTAP inh	KB-3-1 tox	SW480 rereplic	MCF10A rereplic	RGS4 inh
Nc1nc(NCc2ccccc2)nc(NCc2ccccc2)c1[N+](=O)[O-]	16µM	n	n	n	n	n
CCc1cccc(CC)c1NC(=O)COC(=O)CC1c2ccccc2CCN1S(=O)(=O)c1ccc(F)cc1 (configuration not stated)	18µM	n	n	n	n	n
COc1cc(OC)c2c(-c3ccccc3)cc(=O)oc2c1C(CCN1CCCCC1)c1ccc(N(C)C)cc1 (configuration not stated)	n	n	u	n	n	n
CCN(CC)C(=O)COn1c(SCC(=O)N(CC)CC)nc2ccccc2c1=O	16.4µM	n	n	n	n	n
Cc1c(Cl)cccc1Nc1nc(N)nc(CSc2ncccn2)n1	18µM	n	n	u	n	n
CC(C)NC(=O)C1(C)CCCCN1Cc1ccc(OCc2ccccc2)cc1 (configuration not stated)	u	x	16µM	x	x	x
CCCCn1c(N)c(S(=O)(=O)c2ccc(C)cc2)c2nc3ccccc3nc21	u	n	u	0.65µM	3.7µM	n
O=C(/C=C/c1ccc(F)cc1)Nc1cccc([S+](=O)([O-])Nc2ccccc2F)c1	n	x	n	x	x	x
CCc1cccc(NC(=O)CCn2c(=O)c3cccn3c3cccnc32)c1	x	x	x	x	x	n
COc1ccc(NC(=O)Nc2nnc(N3CCCCCC3)s2)c(OC)c1	n	x	n	x	x	n
COC(=O)c1ccc(C(=O)OC)c(NC(=S)N2CCCC(C)C2)c1 (configuration not stated)	18µM	n	n	u	n	n
Cc1nn(-c2ccccc2)cc1/C=N/NC(N)=S	16µM	n	u	n[9.22 µM]	u	u
CC(C)N(Cc1nc(-c2ccc(Cl)cc2)no1)C(=O)/C=C/c1ccccc1	16.4µM	n	n	n	u	n
CCc1cccc(C)c1NC(=S)NCc1ccc2[nH]c(C)cc2c1	n	n	n	13µM	n	n
Cc1ccc(-c2cc3nccc(-c4cc([N+](=O)[O-])ccc4O)n3n2)cc1	u	x	23.1µM	x	x	n
CCC1=Nc2cc(C(=O)NCCCN3CCOCC3)ccc2Sc2ccccc21	n	n	n	n	u	n[11.4 µM]
CCOC(=O)c1c(C)nc2sc(C(N)=O)c(N)c2c1-c1ccc(OC)cc1	u	n	n	n	n	n
S=C(Nc1cccc(Cl)c1)Nc1cccc2cnccc12	23µM	n	18µM	n	u	u
CN(C)CCC(O)(c1ccccc1)c1ccccc1	n	n	n	n	n	n
CC(=O)c1ccc(NC(=O)CSc2nc(C3CCCC3)nc3c2c(=O)n(C)c(=O)n3C)cc1	n	x	n	x	x	n
CCc1cccc(C)c1NC(=O)c1cc(S(=O)(=O)N(Cc2ccc(C(=O)OC)cc2)Cc2ccc(OC)c(OC)c2)ccc1F	x	x	x	x	x	n
